Measured values published in PubChem BioAssay (EPA / NIEHS).
Where a structure was tested more than once in an assay, its records may differ in their call. Calls of active or inactive are those of the source. Rule for the calls: active = hit-call score of the fitted dose curve at least 0.9, where 1 is the maximum; inactive = score below 0.9.

How the values were obtained:
[1] = BSK_3C_TissueFactor: BioMAP Diversity Plus: 3C Assay for Tissue Factor Biomarker Activity (AID 2282997); settings: BioMAP 3C HUVEC, tissue factor biomarker readout; actives raise or lower the signal
Method in brief: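 Dosing of human umbilical vein endothelial cells preceded a 24 h incubation. Tissue Factor was then read by ELISA, with increases and decreases both scored relative to DMSO controls.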

[2] = BSK_3C_uPAR: BioMAP Diversity Plus: 3C Assay for Urokinase-type plasminogen activator receptor (uPAR) Biomarker Activity (AID 2282998); settings: BioMAP 3C HUVEC, uPAR biomarker ELISA; actives raise or lower the signal
Method in brief: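 Readout: ELISA for surface uPAR. System: human umbilical vein endothelial primary cells, 24 h after chemical exposure. Analysis: bidirectional fit, DMSO baseline.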

[3] = BSK_4H_Eotaxin3: BioMAP Diversity Plus: 4H Assay for Eotaxin 3 Biomarker Activity (AID 2283000); settings: primary human endothelial cells (HUVEC); actives raise or lower the signal;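 for outcome: CCL26 protein level quantified by ELISA in parallel with SRB cytotoxicity check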
Method in brief: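 Human umbilical vein endothelial cells (BSK_4H system) dosed with test chemical; Eotaxin-3 (CCL26) measured by ELISA 24 h after dosing. Bidirectional curve fitting relative to DMSO negative control as baseline.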

[4] = read-out: Intercellular Adhesion Molecule 1 (ICAM1), ICAM1 (gene 3383); experiment: BSK_3C_ICAM1: BioMAP Diversity Plus: 3C Assay for Intercellular Adhesion Molecule 1 (ICAM1) Biomarker Activity (AID 2283003); settings: primary human endothelial cells (HUVEC); actives raise or lower the signal
Method in brief: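 Human vascular endothelial primary cells, 3C conditions, 24 h treatment. ICAM-1 by ELISA.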

[5] = read-out: E-selectin (Homo sapiens) (UniProt P16581); experiment: BSK_3C_Eselectin: BioMAP Diversity Plus: 3C Assay for Eselectin Biomarker Activity (AID 2283015); settings: primary human endothelial cells (HUVEC); actives raise or lower the signal
Method in brief: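 E-selectin ELISA readout, fitted bidirectionally relative to DMSO, taken 24 h post-dosing in HUVEC cultures of the 3C system. Overt cytotoxicity tracked with sulforhodamine B staining of parallel wells.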

[6] = read-out: Monocyte Chemoattractant Protein-1 (MCP1), CCL2 (gene 6347); experiment: BSK_4H_MCP1: BioMAP Diversity Plus: 4H Assay for Monocyte Chemoattractant Protein-1 (MCP1) Biomarker Activity (AID 2283018); settings: primary human endothelial cells (HUVEC); actives raise or lower the signal
Method in brief: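 Readout: MCP-1 ELISA on compound-treated HUVEC, sampled 24 h post-dosing. Baseline and negative control DMSO; bidirectional fit. Overt toxicity checked alongside by sulforhodamine B protein staining at time of biomarker measurement.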

[7] = read-out: Human Leukocyte Antigen - DR isotype (HLADR), HLA-DRA (gene 3122); experiment: BSK_3C_HLADR: BioMAP Diversity Plus: 3C Assay for Human Leukocyte Antigen - DR isotype (HLADR) Biomarker Activity (AID 2283019); settings: primary human endothelial cells (HUVEC); actives raise or lower the signal;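 for outcome: ELISA of cell-surface HLA-DR on HUVEC 24 h after dosing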
Method in brief: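 Bidirectional fitting against DMSO was applied to the HLA-DR ELISA signal from human umbilical vein endothelial cells, 24 h post-dose. Cytotoxicity came from parallel SRB total-protein staining; 3C proliferation was counted by SRB at 48 h.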

[8] = read-out: Monokine induced gamma interferon (MIG), CXCL9 (gene 4283); experiment: BSK_3C_MIG: BioMAP Diversity Plus: 3C Assay for Monokine induced gamma interferon (MIG) Biomarker Activity (AID 2283021); settings: primary human endothelial cells (HUVEC); actives raise or lower the signal
Method in brief: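 After 24 h of treatment, human umbilical vein endothelial cultures (3C system) had their MIG biomarker level determined by ELISA, with DMSO serving as negative control.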

[9] = BSK_3C_SRB: Viability Assessment in the BioMAP Diversity Plus: 3C Assay (AID 2283023); settings: primary human endothelial cells (HUVEC);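 note: fitted both ways against DMSO so a hit may be signal rise or drop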
Method in brief: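 Cytotoxicity readout in parallel HUVEC 3C cultures: after 24 h compound exposure, cells fixed with 10% TCA, stained with 0.1% SRB and read at 560 nm. Gain or loss relative to DMSO fitted.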

[10] = read-out: Matrix Metallopeptidase 1 (MMP1), MMP1 (gene 4312); experiment: BSK_BE3C_MMP1: BioMAP Diversity Plus: BE3C Assay for Matrix Metallopeptidase 1 (MMP1) Biomarker Activity (AID 2283024); settings: primary human bronchial epithelial cells; actives raise or lower the signal
Method in brief: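 Dose cells, wait 24 h, run MMP1 ELISA; cells are human bronchial epithelial primaries. Both increases and decreases relative to DMSO counted.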

[11] = BSK_BE3C_SRB: Viability Assessment in the BioMAP Diversity Plus: BE3C Assay (AID 2283028); settings: primary human bronchial epithelial cells
Method in brief: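 Cytotoxicity read-out: SRB (0.1%) staining of TCA-fixed (10%) human lung bronchial epithelial cells, absorbance 560 nm, 24 h post-dosing. Curves fitted both directions relative to DMSO.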

[12] = read-out: Thrombomodulin, THBD (gene 7056); experiment: BSK_3C_Thrombomodulin: BioMAP Diversity Plus: 3C Assay for Thrombomodulin Biomarker Activity (AID 2283029); settings: primary human endothelial cells (HUVEC); actives raise or lower the signal
Method in brief: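 Thrombomodulin ELISA, human primary HUVEC, 24 h post-dose; data fitted in both directions relative to DMSO.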

[13] = read-out: Interferon-gamma inducible Protein 10 (IP10), CXCL10 (gene 3627); experiment: BSK_hDFCGF_IP10: BioMAP Diversity Plus: hDFCGF Assay for Interferon-gamma inducible Protein 10 (IP10) Biomarker Activity (AID 2283053); settings: primary human foreskin fibroblasts; actives raise or lower the signal
Method in brief: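 IP-10 levels, quantified by ELISA, are taken from human foreskin fibroblast cultures 24 h after chemical treatment, with DMSO serving as negative control and baseline for bidirectional analysis.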

[14] = read-out: Vascular cell adhesion molecule 1 (VCAM1), VCAM1 (gene 7412); experiment: BSK_CASM3C_VCAM1: BioMAP Diversity Plus: CASM3C Assay for Vascular cell adhesion molecule 1 (VCAM1) Biomarker Activity (AID 2283055); settings: primary human coronary artery smooth muscle cells; actives raise or lower the signal;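 note: VCAM-1 protein level quantified by ELISA on the cells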
[15] = read-out: Macrophage colony-stimulating factor (MCSF), CSF1 (gene 1435); experiment: BSK_hDFCGF_MCSF: BioMAP Diversity Plus: hDFCGF Assay for Macrophage colony-stimulating factor (MCSF) Biomarker Activity (AID 2283060); settings: AC50: primary human foreskin fibroblasts, actives raise or lower the signal unless noted; outcome: primary human foreskin fibroblasts, actives raise or lower the signal unless noted
Method in brief: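 M-CSF levels read by ELISA at 24 h post-dosing in human skin fibroblasts. Parallel cultures stained with SRB assessed cytotoxicity at the same time point; response fitted in both directions against the DMSO baseline.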

[16] = read-out: Matrix Metallopeptidase 1 (MMP1), MMP1 (gene 4312); experiment: BSK_hDFCGF_MMP1: BioMAP Diversity Plus: hDFCGF Assay for Matrix Metallopeptidase 1 (MMP1) Biomarker Activity (AID 2283064); settings: primary human foreskin fibroblasts; actives raise or lower the signal
Method in brief: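 Primary human foreskin fibroblasts exposed to chemicals for 24 h; MMP1 measured by ELISA. Cytotoxicity tracked by SRB staining in parallel cultures; bidirectional fit relative to DMSO.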

[17] = read-out: Interleukin-8 (IL8), CXCL8 (gene 3576); experiment: BSK_LPS_IL8: BioMAP Diversity Plus: LPS Assay for Interleukin-8 (IL8) Biomarker Activity (AID 2283078); settings: primary human HUVEC with PBMC; actives raise or lower the signal
Method in brief: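 ELISA read-out of IL-8 after 24 h chemical treatment of LPS-activated endothelial/PBMC human primary co-cultures. Changes either up or down relative to DMSO; overt cytotoxicity checked by sulforhodamine B staining in parallel wells.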

[18] = read-out: E-selectin (Homo sapiens) (UniProt P16581); experiment: BSK_SAg_Eselectin: BioMAP Diversity Plus: SAg Assay for Eselectin Biomarker Activity (AID 2283091); settings: primary human HUVEC with PBMC; actives raise or lower the signal
Method in brief: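 Cell-surface E-selectin is read by ELISA at 24 h in the SAg co-culture of HUVEC and PBMC. Curves are fitted in both directions relative to DMSO. Parallel SRB total-protein staining tracks overt toxicity.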

[19] = BSK_SAg_PBMCCytotoxicity: PBMC Cytotoxicity Assessment in the BioMAP Diversity Plus: SAg Assay (AID 2283093); settings: primary human HUVEC with PBMC;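 note: PBMC viability measured as Alamar Blue reduction fluorescence at 546/580 nm; fitted both ways against DMSO so a hit may be loss or gain of signal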;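 for AC50: PBMC superantigen activated with SEB plus TSST-1 one hour after compound addition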
Method in brief: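 HUVEC/PBMC co-culture; PBMC exposed to chemical 1 h before SEB and TSST-1 activation (20 ng/mL each), incubated 90 h, then Alamar Blue 6 h, fluorescence 546/580 nm. Bidirectional fit versus DMSO baseline.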

[20] = read-out: Interleukin-8 (IL8), CXCL8 (gene 3576); experiment: BSK_SAg_IL8: BioMAP Diversity Plus: SAg Assay for Interleukin-8 (IL8) Biomarker Activity (AID 2283094); settings: primary human HUVEC with PBMC; actives raise or lower the signal
Method in brief: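 In this co-culture of human umbilical vein endothelium with peripheral blood mononuclear cells, IL-8 is assayed by ELISA at 24 h. DMSO serves as baseline for bidirectional curve fitting.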

Measured: AC50

Chain of E-selectin (Homo sapiens) (P16581 whole entry, looked up): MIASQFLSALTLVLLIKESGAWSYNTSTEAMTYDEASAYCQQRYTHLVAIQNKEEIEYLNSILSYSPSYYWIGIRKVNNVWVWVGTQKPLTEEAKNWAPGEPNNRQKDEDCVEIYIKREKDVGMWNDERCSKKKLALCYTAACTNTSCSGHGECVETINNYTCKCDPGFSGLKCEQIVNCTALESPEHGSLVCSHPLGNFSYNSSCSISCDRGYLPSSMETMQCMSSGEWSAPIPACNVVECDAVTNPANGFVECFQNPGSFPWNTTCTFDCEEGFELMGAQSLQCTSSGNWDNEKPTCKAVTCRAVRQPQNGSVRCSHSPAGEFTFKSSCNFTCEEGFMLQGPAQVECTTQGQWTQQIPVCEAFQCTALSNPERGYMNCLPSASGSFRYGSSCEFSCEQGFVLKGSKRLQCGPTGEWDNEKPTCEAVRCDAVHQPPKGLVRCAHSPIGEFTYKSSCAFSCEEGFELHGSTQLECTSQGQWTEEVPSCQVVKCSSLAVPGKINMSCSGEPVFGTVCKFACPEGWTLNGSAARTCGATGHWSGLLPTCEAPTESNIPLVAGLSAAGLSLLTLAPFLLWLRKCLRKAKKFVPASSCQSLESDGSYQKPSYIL

CCCCCCCCCC/C=C/C1CC(=O)OC1=O (stereo unspecified)
inactive: all assays above

COC(=O)/C=C\C(=O)OC
active: [5] 13.6 µM | [14] 20 µM | [18] 9.12 µM
inactive: all other assays above

CC[N+](CC)(CC(=O)Nc1c(C)cccc1C)Cc1ccccc1
active: [17] 0.182 µM
inactive: all other assays above

CC(C)CC(=O)CC(C)CC(C)C (stereo unspecified)
inactive: [8] | [11] | [13] | [15] | [16] | [17] | [18] | [20]
active: [1] 36 µM | [2] 30.9 µM | [3] 33.8 µM | [4] 35.2 µM | [5] 34.6 µM | [6] 31.1 µM | [7] 35.3 µM | [9] 35.2 µM | [10] 20 µM | [12] 20 µM | [14] 37.2 µM | [19] 33.3 µM

Cc1cccnc1
inactive: all assays above

CCC(C)=NO
inactive: all assays above

CC[N+](CC)(CC(=O)Nc1c(C)cccc1C)Cc1ccccc1 (tested in a mixture with another compound)
inactive: all assays above

C1CN(CCOCCN2CCOCC2)CCO1
inactive: [1] | [2] | [3] | [4] | [5] | [6] | [7] | [8] | [9] | [10] | [11] | [12] | [13] | [14] | [15] | [16] | [17] | [18] | [19] | [20]
active: [17] 4.01 µM
